Results on 34 compounds are retold here after ChEMBL document CHEMBL1961873, “Compounds: GSK PKIS; Assays: Nanosyn kinase panel” (2012).

As usually defined, the inhibition is the relative decrease from the control value, in per cent.

Dual specificity protein kinase CLK2 (Homo sapiens), sequence (P49760 whole entry, looked up): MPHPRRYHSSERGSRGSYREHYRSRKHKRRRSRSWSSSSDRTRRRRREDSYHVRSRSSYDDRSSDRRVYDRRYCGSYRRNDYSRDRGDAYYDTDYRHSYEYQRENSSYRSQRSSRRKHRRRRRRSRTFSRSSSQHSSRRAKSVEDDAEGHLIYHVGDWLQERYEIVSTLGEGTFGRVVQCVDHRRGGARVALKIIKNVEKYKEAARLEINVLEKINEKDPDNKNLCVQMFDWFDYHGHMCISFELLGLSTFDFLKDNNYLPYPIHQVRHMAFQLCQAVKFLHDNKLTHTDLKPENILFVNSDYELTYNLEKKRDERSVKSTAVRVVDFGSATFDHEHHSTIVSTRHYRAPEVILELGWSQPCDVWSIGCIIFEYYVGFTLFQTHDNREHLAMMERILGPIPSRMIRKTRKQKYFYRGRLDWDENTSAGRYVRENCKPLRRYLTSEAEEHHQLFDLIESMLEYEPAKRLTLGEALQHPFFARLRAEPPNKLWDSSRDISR

One experiment has as its target Dual specificity protein kinase CLK2 (Homo sapiens) (UniProt P49760). The following applies: at 0.1 µM.
Take `CN(c1ccc(NC(=O)Nc2c(Cl)cccc2Cl)cc1)c1ccnc(Nc2cccc(CS(C)(=O)=O)c2)n1`: the inhibition was 3.63%.

For `CCS(=O)(=O)c1ccc(OC)c(Nc2ncc(-c3cccc(-c4ccccc4F)c3)o2)c1`, the inhibition is 5.83%.

Take `CS(=O)(=O)CCNCc1ccc(-c2ccc3ncnc(Nc4ccc(OCc5ccccc5)c(Br)c4)c3c2)o1`: the inhibition is 1.39%.

For the compound `N#Cc1ccc(Oc2nccc(-c3c(-c4ccc(F)cc4)ncn3C3CCNCC3)n2)cc1`, the inhibition worked out at 1%.

For the compound `Fc1ccc(-c2ncn(C3CCNCC3)c2-c2ccnc(Oc3ccc4c(c3)OCO4)n2)cc1`, the inhibition is 0.55%.

In the case of `COc1cc(N2CCN(C(C)C)CC2)ccc1Nc1nc(Nc2ccc(F)cc2C(=O)NC[C@@H](O)CO)c2cc[nH]c2n1`, the inhibition came to 29.4%.

Take `O=C1NC(=O)C(c2cccc(Cl)c2)=C1Nc1ccc(Cl)c(C(=O)O)c1`: the inhibition was found to be 3.2%.

`NC(=O)c1cc(-c2ccncc2)cc(-c2ccccc2)c1N`: the inhibition stood at 1.45%.

On to `CS(=O)(=O)CCNCc1cc(-c2cc3c(Nc4ccc(OCc5cccc(F)c5)c(Cl)c4)ncnc3s2)cs1`, for which the inhibition is 2.41%.

As for `Cc1ccc(C(=O)NC2CCC2)cc1-c1ccc(C(=O)NCC2CC2)cc1`, the inhibition worked out at 0.82%.

For the compound `NC(=O)c1cc(-c2ccc(F)cc2)cc(-c2ccncc2)c1N`, the inhibition was determined as 0.69%.

On to `O=C(Nc1n[nH]c2cc(-c3ccccc3)ccc12)C1CC1`, for which the inhibition was determined as 1.71%.

For the compound `O=C(Nc1n[nH]c2nc(-c3ccc(O)cc3)c(Br)cc12)C1CC1`, the inhibition is 1.45%.

Regarding `C/C(Nc1ccc(S(N)(=O)=O)cc1)=C1/C(=O)Nc2ccccc21`, the inhibition amounted to 0.33%.

With `O=C1Nc2ccccc2/C1=C/Nc1ccc(-n2cncn2)cc1`, the inhibition was found to be 4.14%.

With `CCc1nccc2c1nc(-c1nonc1N)n2CC`, the inhibition is 1.1%.

`CCN(CC)Cc1ccc(Nc2nccc(-c3cnn4ncccc34)n2)cc1`: the inhibition was found to be 50.1%.

As for `Fc1ccc(-c2ncn(C3CCNCC3)c2-c2ccnc(Oc3ccc(F)c(F)c3)n2)cc1`, the inhibition was 0.86%.

Regarding `C[C@@H](Oc1cc(-n2cnc3ccc(OCC4CCN(C)CC4)cc32)sc1C(N)=O)c1ccccc1Cl`, the inhibition stood at 1.46%.

For the compound `COc1ccc2cc(-c3c(-c4ccncc4)nc(-c4ccc([S+](C)[O-])cc4C)n3C)ccc2c1` (stereo not drawn), the inhibition stood at 1.09%.

Turning to `CN1CCN(CCCNc2nc3ccc(Oc4ccc(NC(=O)Nc5cc(C(F)(F)F)ccc5F)cc4)cc3[nH]2)CC1`, the inhibition amounted to 2.17%.

Regarding `Nc1nccc(-c2c(-c3ccc(F)cc3)ncn2C2CCC(O)CC2)n1` (stereo not drawn), the inhibition was found to be 1.54%.

With `c1ccc(Oc2ccc(Nc3ncc(-c4ccccc4)o3)cc2)cc1`, the inhibition was -0.16%.

Consider `COc1ccc(-c2ccc3c(NC(=O)C4CC4)n[nH]c3n2)cc1`, for which the inhibition was 0.68%.

Turning to `O=C(Nc1n[nH]c2nc(-c3ccco3)ccc12)C1CC1`, the inhibition was -0.38%.

On to `CCS(=O)(=O)c1ccc(OC)c(Nc2ncc(-c3ccccc3Cl)o2)c1`, for which the inhibition came to 4.19%.

Consider `CN(C)c1ccc2c(c1)/C(=C/Nc1ccc(S(N)(=O)=O)cc1)C(=O)N2`, for which the inhibition was 1.72%.

Turning to `CN(C)CCCNc1nccc(-c2c(-c3ccc(F)cc3)nn3cc(C(F)(F)F)ccc23)n1`, the inhibition is 1.26%.

As for `CCC(=O)Nc1ccc(C)c(-c2ccc(C(=O)NCC3CC3)cc2)c1`, the inhibition came out at 0.05%.

In the case of `NS(=O)(=O)c1ccc(Nc2cc(-c3ccc(O)c(F)c3)n[nH]2)cc1`, the inhibition is 1.17%.

Turning to `COc1cc2ncn(-c3cc(OCCc4ccccc4)c(C(N)=O)s3)c2cc1OC`, the inhibition was 1.3%.

Consider `Cc1ccc(C(=O)NC(C)C)cc1-c1ccc(C(=O)NCC2CC2)cc1`, for which the inhibition is -1.1%.

For the compound `NCc1ccc(-n2c(-c3nonc3N)nc3cnccc32)cc1`, the inhibition was determined as 6.2%.

For the compound `COc1cc(Nc2ncc3c(C)nc(-c4cccc(C(F)(F)F)c4)n3n2)cc(OC)c1OC`, the inhibition came to 3.78%.

A further experiment has the same target. The settings on record: at 1 µM.
For `CN(c1ccc(NC(=O)Nc2c(Cl)cccc2Cl)cc1)c1ccnc(Nc2cccc(CS(C)(=O)=O)c2)n1`, the inhibition is 5.49%.

As for `CCS(=O)(=O)c1ccc(OC)c(Nc2ncc(-c3cccc(-c4ccccc4F)c3)o2)c1`, the inhibition came out at 36.9%.

With `CS(=O)(=O)CCNCc1ccc(-c2ccc3ncnc(Nc4ccc(OCc5ccccc5)c(Br)c4)c3c2)o1`, the inhibition was -1.17%.

Regarding `N#Cc1ccc(Oc2nccc(-c3c(-c4ccc(F)cc4)ncn3C3CCNCC3)n2)cc1`, the inhibition was -0.9%.

For the compound `Fc1ccc(-c2ncn(C3CCNCC3)c2-c2ccnc(Oc3ccc4c(c3)OCO4)n2)cc1`, the inhibition was found to be 0.01%.

Consider `COc1cc(N2CCN(C(C)C)CC2)ccc1Nc1nc(Nc2ccc(F)cc2C(=O)NC[C@@H](O)CO)c2cc[nH]c2n1`, for which the inhibition worked out at 82.9%.

Turning to `O=C1NC(=O)C(c2cccc(Cl)c2)=C1Nc1ccc(Cl)c(C(=O)O)c1`, the inhibition came out at 0.9%.

Take `NC(=O)c1cc(-c2ccncc2)cc(-c2ccccc2)c1N`: the inhibition was 1.33%.

As to `CS(=O)(=O)CCNCc1cc(-c2cc3c(Nc4ccc(OCc5cccc(F)c5)c(Cl)c4)ncnc3s2)cs1`, the inhibition stood at 2.14%.

Turning to `Cc1ccc(C(=O)NC2CCC2)cc1-c1ccc(C(=O)NCC2CC2)cc1`, the inhibition came to 1.37%.

On to `NC(=O)c1cc(-c2ccc(F)cc2)cc(-c2ccncc2)c1N`, for which the inhibition was determined as 1.24%.

Regarding `O=C(Nc1n[nH]c2cc(-c3ccccc3)ccc12)C1CC1`, the inhibition was found to be 2.28%.

On to `O=C(Nc1n[nH]c2nc(-c3ccc(O)cc3)c(Br)cc12)C1CC1`, for which the inhibition amounted to 5.65%.

As for `C/C(Nc1ccc(S(N)(=O)=O)cc1)=C1/C(=O)Nc2ccccc21`, the inhibition worked out at 2.45%.

Consider `O=C1Nc2ccccc2/C1=C/Nc1ccc(-n2cncn2)cc1`, for which the inhibition was found to be 21.6%.

For `CCc1nccc2c1nc(-c1nonc1N)n2CC`, the inhibition stood at 2.67%.

As for `CCN(CC)Cc1ccc(Nc2nccc(-c3cnn4ncccc34)n2)cc1`, the inhibition was determined as 91.7%.

In the case of `Fc1ccc(-c2ncn(C3CCNCC3)c2-c2ccnc(Oc3ccc(F)c(F)c3)n2)cc1`, the inhibition is -0.42%.

In the case of `C[C@@H](Oc1cc(-n2cnc3ccc(OCC4CCN(C)CC4)cc32)sc1C(N)=O)c1ccccc1Cl`, the inhibition was found to be 7.9%.

`COc1ccc2cc(-c3c(-c4ccncc4)nc(-c4ccc([S+](C)[O-])cc4C)n3C)ccc2c1` (stereo not drawn): the inhibition stood at 1.03%.

As to `CN1CCN(CCCNc2nc3ccc(Oc4ccc(NC(=O)Nc5cc(C(F)(F)F)ccc5F)cc4)cc3[nH]2)CC1`, the inhibition came to 1.41%.

As for `Nc1nccc(-c2c(-c3ccc(F)cc3)ncn2C2CCC(O)CC2)n1` (stereo not drawn), the inhibition came to 0.55%.

For the compound `c1ccc(Oc2ccc(Nc3ncc(-c4ccccc4)o3)cc2)cc1`, the inhibition was -0.28%.

For the compound `COc1ccc(-c2ccc3c(NC(=O)C4CC4)n[nH]c3n2)cc1`, the inhibition was found to be 1.56%.

On to `O=C(Nc1n[nH]c2nc(-c3ccco3)ccc12)C1CC1`, for which the inhibition is -0.4%.

Regarding `CCS(=O)(=O)c1ccc(OC)c(Nc2ncc(-c3ccccc3Cl)o2)c1`, the inhibition was 34.1%.

On to `CN(C)c1ccc2c(c1)/C(=C/Nc1ccc(S(N)(=O)=O)cc1)C(=O)N2`, for which the inhibition stood at 11%.

Regarding `CN(C)CCCNc1nccc(-c2c(-c3ccc(F)cc3)nn3cc(C(F)(F)F)ccc23)n1`, the inhibition is -0.07%.

As to `CCC(=O)Nc1ccc(C)c(-c2ccc(C(=O)NCC3CC3)cc2)c1`, the inhibition was -0.08%.

`NS(=O)(=O)c1ccc(Nc2cc(-c3ccc(O)c(F)c3)n[nH]2)cc1`: the inhibition came to 3.95%.

For the compound `COc1cc2ncn(-c3cc(OCCc4ccccc4)c(C(N)=O)s3)c2cc1OC`, the inhibition was 2.64%.

For the compound `Cc1ccc(C(=O)NC(C)C)cc1-c1ccc(C(=O)NCC2CC2)cc1`, the inhibition is -0.78%.

Regarding `NCc1ccc(-n2c(-c3nonc3N)nc3cnccc32)cc1`, the inhibition amounted to 28.7%.

For the compound `COc1cc(Nc2ncc3c(C)nc(-c4cccc(C(F)(F)F)c4)n3n2)cc(OC)c1OC`, the inhibition was 21.9%.
